Assay outcomes: PubChem, National Center for Advancing Translational Sciences (NCATS)
AmpC inh detg: qHTS Inhibitors of AmpC Beta-Lactamase (assay with detergent); P00811; AmpC hydrolysis of nitrocefin, absorbance 480 nm, 0.01% Triton; Potency, µM (titrated, usually from 114 µM), most hits filed as inhibitors; 0.041% of 370,000 active; further: nearly all actives have a fitted effect of over 25% in size
Target sequence (P00811 whole entry, looked up): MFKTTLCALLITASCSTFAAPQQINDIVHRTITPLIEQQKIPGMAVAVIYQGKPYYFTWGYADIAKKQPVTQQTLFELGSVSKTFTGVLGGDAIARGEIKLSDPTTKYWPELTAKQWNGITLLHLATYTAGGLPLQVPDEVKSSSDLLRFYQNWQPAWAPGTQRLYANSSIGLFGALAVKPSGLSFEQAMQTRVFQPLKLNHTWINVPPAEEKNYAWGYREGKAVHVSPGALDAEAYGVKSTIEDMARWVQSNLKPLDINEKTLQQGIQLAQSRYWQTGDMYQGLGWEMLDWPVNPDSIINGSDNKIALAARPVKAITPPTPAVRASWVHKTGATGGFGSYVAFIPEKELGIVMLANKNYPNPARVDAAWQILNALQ
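AmpC (5.3 nM in the dispensed reagent) in 20 mM phosphate pH 7.0 with 0.01% (detergent screen) or 0.0001% Triton X-100 was preincubated with compounds for 15 min at room temperature. Nitrocefin was then added from an 800 uM solution, and hydrolysis was followed at 480 nm.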
AmpC no deterg: qHTS Inhibitors of AmpC Beta-Lactamase (assay without detergent). P00811. AmpC nitrocefin hydrolysis, absorbance 480 nm, 0.0001% Triton. Potency, µM (doses to about 57.1 µM), most hits filed as inhibitors. 0.52% of 330,000 active. AID 485341, 2010; further: nearly all actives have a fitted effect of over 20% in size
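20 mM phosphate pH 7.0 + 0.01% (detergent screen) or 0.0001% Triton X-100; 5.3 nM AmpC reagent; cpd preinc 15 min RT; nitrocefin (800 uM stock) to start; A480 q20 s × 4 min; Activity was normalised to no-enzyme and no-compound control wells.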
Sm TGR inh: qHTS Assay for the Inhibitors of Schistosoma Mansoni Peroxiredoxins; purified TGR, DTNB reduction, TNB absorbance 405 nm; Potency, µM (titrated, usually from 114 µM), most hits filed as inhibitors; 3% of 360,000 active; further: nearly all actives have a fitted effect of over 60% in size
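TGR 20 nM + NADPH 100 uM (dispensed conc.), cpd preinc 15 min RT; start with NADPH (500 uM addition) then DTNB (15 mM addition). Kinetic TNB absorbance, 405 nm filter. Four-parameter Hill fit across titration.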
Giardia FBPA inh: qHTS Assay for Inhibitors of Fructose-1,6-bisphosphate Aldolase from Giardia Lamblia. Potency, µM (titrated, usually from 59.6 µM), actives largely listed as inhibitors. A8B2U2. 0.71% of 290,000 active. purified Giardia FBPA. AID 2451, 2010; further: nearly all actives have a fitted effect of over 55% in size
Target sequence (A8B2U2 whole entry, looked up): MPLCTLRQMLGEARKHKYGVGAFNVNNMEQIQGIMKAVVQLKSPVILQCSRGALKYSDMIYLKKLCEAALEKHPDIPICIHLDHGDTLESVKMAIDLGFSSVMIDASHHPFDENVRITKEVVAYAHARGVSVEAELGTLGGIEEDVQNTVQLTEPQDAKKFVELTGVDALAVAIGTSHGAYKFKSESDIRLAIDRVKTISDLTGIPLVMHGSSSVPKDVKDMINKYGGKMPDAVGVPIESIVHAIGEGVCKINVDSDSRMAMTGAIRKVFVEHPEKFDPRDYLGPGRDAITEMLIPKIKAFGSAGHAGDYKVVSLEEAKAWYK
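Giardia FBPA (40 nM reagent) was preincubated 10 min at RT with compound (up to 57.5 uM final), then substrate plus GAPDH/TPI/NAD/arsenate coupling system with diaphorase/resazurin was added; resorufin fluorescence (525/598 nm) was read after 20 min.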
Of the large screens only hits and unclear results are named; the others gave an inactive call. A selection: hits, their analogues and other compounds. The true share with any hit is near 3.6%. The call rests on the fitted dose curve; in most records, active means well fitted curve in the direction sought with a large enough effect; inconclusive means small, poorly fitted or top-dose-only effect, or another doubt; inactive means no such curve, though single readings can be large; an effect the other way counts as inactive or inconclusive.

Cc1ccc(-c2cc(C(=O)N(C)CC(=O)Nc3ccccc3Br)c3ccccc3n2)o1	Sm TGR inh 16µM (no result: Giardia FBPA inh)
COc1ccc(Cc2n[nH]c(=S)n2C)cc1Br	Sm TGR inh 31.6µM, Giardia FBPA inh inconclusive
N#Cc1cccc(NC(=O)N2CCC3(CC2)CCN(C(=O)c2ccco2)CC3)c1	none (no result: AmpC inh detg, AmpC no deterg, Sm TGR inh)
CCCn1nc2cc(C(=O)NC3CCc4ccccc43)ccc2c1OCC (stereo unspecified)	AmpC no deterg 0.28µM
Cc1onc(-c2c(F)cccc2Cl)c1C(=O)Nc1cccc(S(=O)(=O)NCc2ccco2)c1	Sm TGR inh 28µM
COc1ccccc1NC(=O)COc1ccc2c(c1)OCO2	none
COc1ccc(NC(=O)c2c(NCc3sccc3C)sc3c2CCCCC3)c(OC)c1	Sm TGR inh 13µM (no result: AmpC no deterg, Giardia FBPA inh)
COc1ccc(N(CC2CO2)S(=O)(=O)c2ccccc2)cc1 (stereo unspecified)	Sm TGR inh 39.8µM
O=C(Nc1ccccc1)N1CCCC2(CCN(C(=O)c3ccco3)CC2)C1	none (no result: AmpC inh detg, AmpC no deterg, Sm TGR inh)
COc1cccc(NC(=O)C2CC(=O)n3cnnc3S2)c1 (stereo unspecified)	Sm TGR inh 0.63µM, Giardia FBPA inh inconclusive
Cc1ccc(N/N=C(/Sc2nnnn2-c2ccccc2)C(=O)c2ccccc2)cc1	AmpC inh detg 35µM, AmpC no deterg 4µM
CC(/C=N/NC(=O)CN1CCN(Cc2ccc(Cl)cc2)CC1)=C\c1ccco1	Sm TGR inh 79.4µM
O=S(=O)(Nc1ccc2nc(-c3ccc(Br)o3)[nH]c2c1)c1ccccc1	AmpC no deterg 25µM, Sm TGR inh 28µM
COc1cc(C2/C(=C(\O)c3ccc4c(c3)CC(C)O4)C(=O)C(=O)N2CCN2CCOCC2)cc(OC)c1OC (stereo unspecified)	AmpC inh detg inconclusive (no result: Giardia FBPA inh)
CC(=O)c1c(C)[nH]c(C(=O)NNC(=O)c2ccc(C)cc2)c1C	none (no result: AmpC inh detg, Sm TGR inh, Giardia FBPA inh)
Cc1ccc(N2C(=O)NC(=O)/C(=C\c3ccc(N4CCOCC4)cc3)C2=O)cc1	Sm TGR inh inconclusive
O=S(=O)(c1ccc(Br)cc1)c1nc(-c2ccco2)oc1NCCCn1ccnc1	Sm TGR inh 22.4µM (no result: Giardia FBPA inh)
O=C(O)CCS(=O)(=O)c1nc(-c2cccs2)cc(C(F)(F)F)n1	Sm TGR inh 50µM
O=C1NC(=S)NC(=O)C1=Cc1ccc2c(c1)CCN2CCCCl	AmpC inh detg inconclusive, Sm TGR inh 14µM, Giardia FBPA inh inconclusive
COc1ccc2[nH]c3c(=S)nc[nH]c3c2c1	none
Cc1nc(SCC(=O)NC(=O)NCc2ccco2)nc(C)c1C	AmpC inh detg inconclusive, Sm TGR inh 40µM
O=C(COC(=O)C1CCN(S(=O)(=O)c2ccc3c(c2)OCCO3)CC1)Nc1ccc(C(F)(F)F)cc1	none
CCCNC(=O)C1CC2Cn3c(nc4ccccc43)C2N1C (stereo unspecified)	Sm TGR inh 39.8µM (no result: Giardia FBPA inh)
O=C(/N=C1\NC(=O)C(F)(C(F)(F)F)S1)NC1CCCCC1 (stereo unspecified)	Sm TGR inh 13µM
Cc1cc2c(n1-c1ccc(C(=O)NCCc3ccc(Cl)cc3)cc1)CCCC2	none (no result: AmpC no deterg, Giardia FBPA inh)
Cc1ccc(CN(C(=O)COc2c(C)cccc2C)C2CCS(=O)(=O)C2)o1 (stereo unspecified)	none (no result: AmpC no deterg, Giardia FBPA inh)
CC(C)n1c(SCC(=O)Nc2ccc(F)cc2)nc2c(oc3ccccc32)c1=O	none (no result: AmpC no deterg, Giardia FBPA inh)
CC(C(=O)Nc1ccccc1)c1ccc(-c2ccccc2)c(F)c1 (stereo unspecified)	AmpC inh detg inconclusive, AmpC no deterg 11µM
CCOC(=O)[C@@H]1[C@H]2COc3cc(OC)ccc3[C@H]2N2C(=O)N(c3cccc(F)c3)C(=O)[C@]12C	none (no result: AmpC inh detg, Sm TGR inh, Giardia FBPA inh)
COc1ccc(CC(=O)N2CCN(C)CC2)cc1OC	none
Cc1cc(C)cc(OCC(=O)OCc2cc([N+](=O)[O-])cc3c2OCOC3)c1	none (no result: AmpC inh detg, Sm TGR inh, Giardia FBPA inh)
CC1=CCC2C(=O)N(c3ccccc3OC(=O)c3ccccc3F)C(=O)C2C1 (stereo unspecified)	AmpC no deterg 10µM
O=C(O)c1ccc(COc2c(F)c(F)c(F)c(F)c2F)o1	Sm TGR inh 45µM
O=[N+]([O-])c1ccc(O)c(C2=NNC(c3ccccc3F)C2)c1 (stereo unspecified)	Sm TGR inh 5.01µM
Cc1cc(C(=O)CSc2nnnn2-c2ccccc2)c(C)n1-c1ccc2c(c1)OCO2	none
Cc1ccc(NC(=O)Cn2ncc(Cl)c(Cl)c2=O)cc1S(=O)(=O)N1CCCCC1	AmpC no deterg 4µM, Sm TGR inh 8.9µM (no result: Giardia FBPA inh)
CCc1ccc(-c2nc(CS(=O)CC(=O)NCc3ccco3)c(C)o2)cc1 (stereo unspecified)	Sm TGR inh 40µM
Cc1cc(=O)n2[nH]c(-c3ccsc3-n3c(C)ccc3C)cc2n1	Sm TGR inh 20µM, Giardia FBPA inh inconclusive
O=C(NCCN1CCOCC1)c1ccc2c(c1)N(Cc1ccc(F)cc1)C(=O)CS2	AmpC inh detg inconclusive, AmpC no deterg 45µM
CCOC(=O)CNC(=O)O[C@@H]1Cc2cc(OC)ccc2O[C@H]1c1cccc(OC)c1	none (no result: AmpC inh detg, AmpC no deterg, Sm TGR inh)
CCCn1c2ccccc2c2cnn(CC(=O)N(CCCOC(C)C)Cc3ccco3)c(=O)c21	none (no result: AmpC no deterg, Giardia FBPA inh)
CC(=O)[C@@H]1[C@@H](C(=O)c2ccc(C)cc2)[C@]2(C(=O)Nc3ccccc32)[C@H]2C=Cc3cc(F)ccc3N12	Sm TGR inh inconclusive, Giardia FBPA inh inconclusive
CCCCn1c(N)c(N(CC)C(=O)CSc2nnnn2-c2cc(C)ccc2C)c(=O)[nH]c1=O	none
CCCOc1ccc(C(=O)CCN2CCCCC2)cc1	Sm TGR inh 0.32µM
COc1ccc(O)c(-c2cc(-c3cccc(Br)c3)n[nH]2)c1	AmpC no deterg 2.24µM
CCOC(=O)/C(C#N)=C/C1=C(N2CCCC2)CC(C)(C)OC1	none
COC(=O)c1cc(OC)c(OC)c(OC)c1NC(=O)c1cc(=O)n(C)c(=O)n1C	none (no result: AmpC no deterg, Giardia FBPA inh)
Cc1ccc(CC2C(=O)N(C)C(=O)N(C)C2=O)s1	Sm TGR inh 40µM
COc1ccc(OC)c(NC(=O)c2nc(S(=O)(=O)Cc3ccc(F)cc3)ncc2Cl)c1	Sm TGR inh 3.2µM (no result: AmpC no deterg, Giardia FBPA inh)
CCN1CCN(C(=O)c2ccc3c(c2)N(Cc2cccc(F)c2)C(=O)c2ccccc2S3)CC1	none (no result: AmpC no deterg, Giardia FBPA inh)
COc1cc(NC(=O)CNc2cccc(S(=O)(=O)N3CCOCC3)c2)cc(OC)c1	AmpC inh detg inconclusive (no result: Giardia FBPA inh)
CC(C)CNC(=O)CSc1nc(-c2cccs2)cc(C(F)(F)F)n1	none
CCN1CCN(C(c2ccc(C(F)(F)F)cc2)c2ccc3cccnc3c2O)CC1 (stereo unspecified)	none
O=C(O)/C=C/C(=O)c1c(-c2ccccc2)[nH]c2ccccc12	Sm TGR inh 25µM
COc1ccc(CC(=O)n2[nH]c(=O)cc(C)c2=O)cc1OC	Sm TGR inh 22µM
Cc1ccc2nc(NCCc3ccccc3)c3nncn3c2c1	none
COc1ccc(CCN(C)CC(=O)Nc2c(C)cc(C)cc2C)cc1OC	Sm TGR inh 100µM, Giardia FBPA inh inconclusive
COc1ccc(C2CC(=O)c3c(O)cc(O[C@H]4OC(COC5OC(C)C(O)C(O)[C@@H]5O)C(O)C(O)C4O)cc3O2)cc1O (stereo partly specified)	none (no result: AmpC inh detg, AmpC no deterg, Sm TGR inh)
O=c1cc(CSc2nnc3ccccn23)c2c(ccc3ccccc32)o1	Sm TGR inh 45µM
